Compound activity deposited in PubChem BioAssay by National Center for Advancing Translational Sciences (NCATS).
CHX counter – affects cycloheximide protein synthesis inhibition readout, counter-screen; actives 12% (n = 300,000); cell reporter, cycloheximide protein synthesis inhibition counterscreen; max response, %; AID 2314; in the data active = max response mostly above about 13%, no sharp cut-off; inactive = mostly below about 14%; note: read at 38.3 µM for the half of the compounds with a filed dose; 0% is about no effect
Shiga inhibitor – blocks Shiga toxin action in Vero cells; Vero cells, Shiga toxin protein synthesis inhibition reporter; inhibition, % at 38.7 µM; actives 9.2% (n = 290,000); AID 2315; in the data active = inhibition mostly above about 28%, no sharp cut-off; inactive = mostly below about 43%; note: 0% is about no effect
Pf growth 48h – inhibits P. falciparum growth in the first generation, 48 h. Potency, µM (series often up to 28.7 µM), without a hit: at the highest dose activity change, negative = inhibition, actives largely listed as inhibitors. P. falciparum luciferase growth in erythrocytes, 48 h. actives 5.9% (n = 310,000); note: potency is the fitted concentration of half-maximal effect; % is set by controls: 0 for no effect and ±100 for the full control effect
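In quantitative HTS format, infected erythrocytes bearing luciferase-reporter parasites were treated for a single generation at 37 C. Luminescence after adding detection reagent served as the growth measure.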
Pf growth 96h – P. falciparum growth inhibition at 96 hours. P. falciparum luciferase reporter growth, 96 h. Potency, µM (highest dose often 28.7 µM), for inactives: at the top dose activity change, negative = inhibition, most hits filed as inhibitors. actives 6.9% (n = 320,000). AID 504834; note: potency is the fitted concentration of half-maximal effect; % is set by controls: 0 for no effect and ±100 for the full control effect
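Erythrocytes infected with luciferase-expressing P. falciparum were dispensed at 2% hematocrit and 0.05% parasitemia (final), then incubated with compounds 96 hours at 37 C in 5% CO2. Luminescence after detection reagent addition reported growth.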
Numbers without * were called inactive; ? = inconclusive; / = not tested or not shown; [ ] = another dose, or the depositor's remark. A selection: hits, their analogues and other compounds. The true share with any hit is near 21%. Unless noted, calls come from the whole dose curve; as a rule, active = well fitted inhibition curve with a large enough effect; inconclusive = small, poorly fitted or top-dose-only effect, or another doubt; inactive = no such curve, though single readings can be large or run the other way.

SMILES	CHX counter	Shiga inhibitor	Pf growth 48h	Pf growth 96h
Cc1ccc(NC(=O)C2CCN(S(=O)(=O)c3ccc(N4CCCC4=O)cc3)CC2)cc1Cl	-3	-1	?	5.9µM*
CCOc1ccc2nc(/N=C/c3c(C)[nH]n(-c4ccccc4)c3=O)sc2c1	30*	61*	100%	-3%
O=C(Cc1ccccc1)Nc1nc(-c2cccs2)cs1	43*	105*	78%	/
C=CCSc1cc(C)nc2c(-c3ccccc3)c(C)nn12	25*	13	?	10µM*
CCCCSCCCNC(=O)c1ccc2c(c1)N(CC)C(=O)c1ccccc1S2=O (stereo not drawn)	-1	3	13µM*	5%
CS(=O)(=O)c1ccc(Oc2ccc(-c3nnco3)cc2)c([N+](=O)[O-])c1	17	38	13%	10%
O=C(Nc1ccc(NS(=O)(=O)c2ccc([N+](=O)[O-])cc2)cc1)c1ccco1	-1	-8	?	?
C[C@H](OC(=O)NCc1ccc(C(F)(F)F)cc1)[C@@H]1O[C@@]2(C)CCC[C@@H]1O2	/	/	12%	30%
CCc1cc2c(cc3c(=O)n(CC(=O)NCCCN4CCCCCC4)nc(CC)n32)s1	-1	17	-17%	?
Cc1ccc(NC(=O)C23CCC(C)(C(=O)[C@H]2Br)C3(C)C)cc1 (stereo partly drawn)	-2	-11	-16%	-2%
COc1ccc(-c2cc(=O)oc3cc(OC(C)C(=O)NC4CC4)ccc23)cc1 (stereo not drawn)	-2	9	?	2.9µM*
Cc1onc(-c2ccccc2)c1C(=O)NCCN1CCOCC1	1	-6	4%	208%
COc1ccc(C(=O)NC(=S)Nc2cccnc2)cc1Cl	-3	-3	16%	-10%
CC(=O)NCCCNS(=O)(=O)c1ccc(C)cc1	-2	2	47%	?
CCn1c(=O)n(CC(=O)NCC2CCCO2)c(=O)c2c3c(sc21)COC(C)(C)C3 (stereo not drawn)	16	-9	7%	?
N#CC1=C(N)Oc2cc(N)ccc2C1c1ccccc1F (stereo not drawn)	-2	-11	-13%[0.00184 µM]	22%
CCSc1nnc(NC(=O)CCN2C(=O)C3CCCCC3C2=O)s1 (stereo not drawn)	/	/	22%	-35%
C[C@H](OC(=O)N1CCN(C(c2ccccc2)c2ccccc2)CC1)[C@@H]1O[C@@]2(C)CCC[C@H]1O2	/	/	6.6µM*	4.7µM*
COc1ccc(-c2ccc(N)cn2)cn1	/	/	79%	82%
C=C1CCC2C(C)(C)[C@H](O)CC[C@@]2(C)[C@@H]1COc1cc(=O)oc2ccccc12 (stereo partly drawn)	-5	-4	?	15µM*
COc1ccc(OC)c(C(=O)NC(CC(N)=O)c2ccc(N3CCN(c4ccc(F)cc4)CC3)c([N+](=O)[O-])c2)c1 (stereo not drawn)	-2	-2	4%	26%
COc1cc(/C=c2\s/c(=C\C(=O)C(C)(C)C)[nH]c2=O)cc(OC)c1OC	-2	13	?	?
COc1cccc(C(C(=O)NC2CCCC2)N(C(=O)c2ccco2)c2ccccc2)c1OC (stereo not drawn)	-3	1	9.3µM*	-19%
COc1ccc(-c2csc(N3CCC(c4ccccc4)C3)n2)cc1 (stereo not drawn)	11	13	35%	21%
Cn1c(O)c(N=NC(=O)c2cccc(S(=O)(=O)N3CCCCC3)c2)c2ccccc21	-1	-7	10µM*	7.4µM*
SMILES	CHX counter	Shiga inhibitor	Pf growth 48h	Pf growth 96h
O=C(/C=C/Nc1ccc(Br)cc1F)c1ccccc1	38*	41*	170%	43%
CCN(CC)S(=O)(=O)c1ccc(N2CCOCC2)c(NC(=O)COc2ccccc2)c1	3	-6	9.3µM*	?
CN1CCN(C(=S)Nc2cccc(Cl)c2)CC1	0	-7	21%	-2%
Cc1nn(-c2ccccc2)c(C)c1C(=O)OCC(=O)NC12CC3CC(CC(C3)C1)C2	-1	6	?	10µM*
O=C(NCCCCc1ccccc1)c1ccccc1	15*	28	3%	?
N/C(=N\c1nc2ccccc2o1)NC(=O)c1ccccc1	46*	49*	/	62%
CCOC(=O)C1C(=O)NC(c2ccccc2)=NC1c1ccc(Br)cc1 (stereo not drawn)	-2	-15	2%	19%
O=C(NCc1nc2ccccc2[nH]1)C1=C[C@@H](c2ccc(Br)cc2)C[C@@H](OCCCCO)O1	-3	-6	?	?
COc1ccccc1C(=O)NC1CCN(C(=O)Nc2ccc(F)cc2)CC1	0	4	?	-2%
O=C(O)c1cccc(N/N=C/c2cc(Br)cc(Br)c2O)c1	51*	126*	74%	?
